A selection: hits, their analogues and other compounds. The true share with any hit is near 1.5%.
MLLE-PAM2 inh – blocks PAM2 peptide binding to the PABP1 MLLE domain | GST-MLLE / FITC-PAM2 fluorescence polarization | inhibition, % at 20 µM | actives 0.36% (n = 360,000) | AID 588489; in the data active = inhibition above about 35%, passing the limit was not always enough
PABP FP inh – blocks human PABP binding to poly(A) RNA; fluorescence polarization; calls only at 35 µM; actives 1% (n = 290,000); AID 2014;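 also: calls also rest on retests at 20 µM and on dose response follow-up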
eIF4E-4G inh – eIF4E/eIF4G interaction inhibition in translation initiation; AID 782; P63073+Q04637; actives 0.37% (n = 220,000); TR-FRET eIF4E-eIF4GI(517-606) binding, 2 h; inhibition, % at 21.7 µM;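 active = inhibition above about 30%, limit read from the data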
eIF4H inh – inhibitors of RNA binding by human eIF4H. actives 0.94% (n = 290,000). inhibition, % at 35 µM. Q15056. eIF4H fluorescence polarization binding assay;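 also: calls also rest on retests at 20 µM and on dose response follow-up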
Hits are given with their value; i = inactive; ? = inconclusive; nt = not tested or not shown; + = active, no number. Unless noted, no rule for the calls is given here.

SMILES | MLLE-PAM2 inh | PABP FP inh | eIF4E-4G inh | eIF4H inh
CCOC(=O)C1CCCN(C(=O)c2ccc(CS(=O)(=O)c3ccc(C)cc3)o2)C1 (configuration not stated) | i | i | i | i
COc1ccc(-c2c(C)nc(N)nc2-c2ccc(OC)cc2O)cc1 | i | + | nt | 66
Nc1ccc(C(=O)N/N=C/c2cn(Cc3ccc(F)cc3)c3ccccc23)cc1 | i | i | nt | i
Cc1cc(C)n(NC(=S)NC2CCCCC2)c(=O)c1C#N | 45 | i | i | i
O=C(Nc1ccc(F)cc1)NC1CCN(Cc2nnnn2Cc2ccco2)CC1 | i | + | i | 74
Cc1ccc2c(c1)c1n[nH]c(=S)nc1n2CCc1ccccc1 | 41 | i | nt | i
O=C(CN1C(=O)NC2(CCCCC2)C1=O)Oc1ccc2c(C(F)(F)F)cc(=O)oc2c1 | 44.5 | nt | nt | nt
O=c1cc(O)n(-c2ccccc2F)c(=S)[nH]1 | i | + | i | 46
Cc1ccc(NC(=O)COC(=O)CSC(=S)N2CCOCC2)cc1 | i | + | i | +
O=C(Nc1cccnc1)Nc1cccc(F)c1 | i | i | nt | i
CSc1nsc(SCC(=O)N2CCc3ccccc32)n1 | i | i | 38 | i
OC[C@@H]1CN(Cc2ccc(-c3ccccc3)cc2)C[C@H](n2cnc3c(NCc4ccc(F)cc4)ncnc32)O1 | i | nt | nt | nt
C[C@H](NS(=O)(=O)c1ccc2c(c1)OCCCO2)C(=O)N1CCN(c2ccc(F)cc2)CC1 | 40.8 | nt | nt | nt
Cc1ccc(NC(=O)CN2C(=O)S/C(=C\c3cccn3-c3cccc(C(=O)O)c3)C2=O)cc1C | i | + | i | i
CN1CCN(C(=O)c2cc3c(c(-c4cccc(C#CC(C)(C)O)c4)n2)[C@@H](CCO)N(S(=O)C(C)(C)C)C3)CC1 (some centres not stated) | i | nt | nt | nt
CC1(C(=O)NCC(F)(F)F)CCN1C(=O)Cc1ccc(-c2ccccc2)cc1 (configuration not stated) | i | nt | nt | nt
Cc1nc(N2CCN(c3ccccc3O)CC2)c2c(-c3ccccc3)csc2n1 | i | + | nt | 100.4
O=C(c1coc(=O)c(Br)c1)N1CCCc2ccccc21 | i | + | nt | 67
O=c1[nH]c(Cc2ccc(F)cc2)nc2scc(-c3ccc(F)cc3)c12 | i | i | i | i
O=C1/C(=C\c2ccc(O)cc2)SC(=S)N1c1cccnc1 | i | i | i | i
COc1ccc(C(=O)CN2CCN(S(=O)(=O)c3cccc([N+](=O)[O-])c3)CC2)cc1OC | 39.2 | i | i | i
CC1CCCCC1NC(=O)CN1C(=O)c2cccc(N)c2C1=O (configuration not stated) | 49.8 | + | i | 105.7
CCOc1ccc(C(=O)NCCCCNC(=O)c2ccc(OCC)cc2)cc1 | i | i | nt | i
O=C(CN1C(=O)S/C(=C/C=C/c2ccccc2)C1=O)Nc1ccc(C(=O)O)cc1 | i | i | i | i
CCCCNC(=S)N(C)/N=C/c1c(C)[nH]c2ccccc12 | i | i | i | 50
SMILES | MLLE-PAM2 inh | PABP FP inh | eIF4E-4G inh | eIF4H inh
Oc1ccccc1C1Nc2cccc3cccc(c23)N1 | i | + | i | 95
CC(C)c1ccc(S(=O)(=O)NCCCN2CCOCC2)cc1 | i | nt | nt | nt
CCC(C(=O)NC(C)CCc1ccccc1)n1nc(C)n2c(cc3occc32)c1=O (configuration not stated) | i | i | i | i
CC(CNC(=O)CC[C@H]1O[C@@H](n2cnc3c(NC(=O)c4ccccc4)ncnc32)[C@H](O)[C@@H]1O)c1ccccc1 (some centres not stated) | i | nt | nt | nt
CCOc1cc(/C=C2\C(=O)N(c3nc(-c4ccc(Br)cc4)cs3)N=C2c2ccccc2)ccc1O | i | i | i | 84
CCOc1cc(Br)cc(C(c2c(C(=O)O)[nH]c3ccccc23)c2c(C(=O)O)[nH]c3ccccc23)c1O | i | i | nt | i
Cc1ccc(C(=O)NC2CCCCNC2=O)cc1 (configuration not stated) | i | i | 90 | i
O=[N+]([O-])c1ccc(NN=C2CC3CCC2C3)c([N+](=O)[O-])c1 (configuration not stated) | i | nt | nt | nt
O=C(O)c1cccc(N2C(=O)c3cc([N+](=O)[O-])cc4cc([N+](=O)[O-])cc(c34)C2=O)c1 | i | + | nt | 68
CCOC(=O)c1[nH]c2c(c1C)C(=O)CC(c1ccco1)C2 (configuration not stated) | i | + | i | 99
Cc1cc2ccccc2n1CCNC(=O)c1ccccc1 | i | i | i | i
CSc1nc2c(=S)[nH]c(=S)[nH]c2s1 | 39.1 | nt | nt | nt
CC(=O)C1=CCC(c2cccc3ccccc23)N(S(=O)(=O)c2ccc(C)cc2)C1 (configuration not stated) | i | nt | nt | nt
Oc1ccc(/C=N/Nc2cc(N3CCCC3)nc(N3CCCC3)n2)cc1 | 70.4 | ? | i | i
Cc1cc(O)cc2c1C(=O)/C(=C/c1ccco1)O2 | i | + | nt | 60.8
CC1(OC(=O)CCc2ccccc2)C(=O)C=C2C=C(c3ccc(C#N)cc3)N(CC3CC3)C=C2C1=O (configuration not stated) | i | i | i | i
O=C1Nc2ccccc2/C1=C/c1ccc([N+](=O)[O-])cc1 | i | i | nt | i
Cc1cccc(NC(=O)CN2C(=O)S/C(=C\c3cccn3-c3cccc(C(=O)O)c3)C2=O)c1 | i | i | i | i
COc1ccc(Nc2nc3ccccc3nc2C)cc1 | i | + | i | 61.0
Cc1ccccc1-c1csc(C(O)(c2ccccc2)C(F)(F)F)n1 (configuration not stated) | i | nt | nt | nt
CSCCOC(=O)c1[nH]c2c(c1C)C(=O)CC(c1ccco1)C2 (configuration not stated) | i | i | i | i
Cc1ccc(/C=c2/sc3n(c2=O)CCCN=3)o1 | i | i | i | i
COc1ccc(N2C(=O)CC(SCCc3nc4ccccc4[nH]3)C2=O)cc1 (configuration not stated) | 40.4 | i | i | i
O=[N+]([O-])c1ccc(N/N=C\c2ccccc2OCc2ccccc2)cc1 | i | + | i | 23
COc1ccccc1CN1CCN(C(=O)c2ccncc2)CC1 | i | i | 62.5 | i
SMILES | MLLE-PAM2 inh | PABP FP inh | eIF4E-4G inh | eIF4H inh
Cc1ccc(OCC(=O)NCCNC(=O)c2ccc(C)nc2)cc1 | i | i | nt | i
COc1ccc(S(=O)(=O)N2CCCC2c2cccs2)cc1 (configuration not stated) | i | i | i | i
Cc1c(NC(=S)NC(=O)CSc2ccc(Cl)cc2)cccc1C(=O)O | 41 | i | nt | i
C[C@@H]1CN([C@@H](C)CO)C(=O)c2cc(NC(=O)c3ccccc3)ccc2O[C@@H](C)CCCCO[C@@H]1CN(C)Cc1ccc(C(F)(F)F)cc1 | i | nt | nt | nt
CNC(=O)Cn1ncc2c(C)n(Cc3ccc(C)cc3)c(C)c2c1=O | i | i | i | i
C[C@@H]1CN([C@H](C)CO)C(=O)c2c(c3ccccc3n2C)-c2ccccc2CO[C@H]1CN(C)C(=O)CCC(F)(F)F | i | nt | nt | nt
CN(C)CCOC(=O)c1ccc2c(c1)S(=O)(=O)c1ccccc1C2=O | i | i | 35 | i
CCOC(=O)N1CCN(c2cc(NCCC(=O)O)c3c4c(onc24)-c2ccccc2C3=O)CC1 | i | + | i | 86
CC(C)CC1C(=O)N(Cc2cn(CC3CCCCC3)nn2)CCS(=O)(=O)N1Cc1ccc(-c2ccncc2)cc1 (configuration not stated) | i | nt | nt | nt
CCOC(=O)c1[nH]c(C)c(C(=O)N2CCCC(Nc3ccc(C)c(C)c3)C2)c1C (configuration not stated) | i | i | nt | i
Cn1ccc2c(-c3ccc(C(N)=O)cc3)cc3c(c21)C1CCC3C1 (configuration not stated) | i | nt | nt | nt
CN(Cc1ccc(F)cc1)C(=O)c1sccc1-c1ccccc1 | i | + | nt | i

Screening data: PubChem BioAssay, several laboratories
